# Test results from PubChem BioAssay (NCATS).
# Results filed as inconclusive are left out. Where a call stands in place of a potency, no number is given. Active and inactive are the calls of the source. The call rests on the fitted dose curve; in most records, active means well fitted curve in the direction sought with a large enough effect; inconclusive means small, poorly fitted or top-dose-only effect, or another doubt; inactive means no such curve, though single readings can be large; an effect the other way counts as inactive or inconclusive.
# Key:
# [1] = qHTS assay for measurement of the activity of small molecule inhibitors on Zika virus induced Caspase-3 activity in human iPSC derived neural progenitor cells (hNPCs) (AID 1224857); further: nearly all actives have a fitted effect of over 65% in size
# Outline: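 After overnight (16–20 h) culture at 350 cells/well, hNPCs get compound, then ZIKV 2 FFU/cell one hour later. Six hours on, Caspase-Glo 3/7 is added and luminescence measured.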
# [2] = qHTS assay for measurement of the activity of small molecule inhibitors on Zika virus induced Caspase-3 activity in human astrocytoma cells (AID 1224859)
# Outline: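 Inhibition of Zika-induced caspase-3/7 activity: SNB-19 cells, 1 h compound pretreatment, ZIKV 2 FFU/cell for 6 h at 37 C, Caspase-Glo luminescence read-out.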
# [3] = qHTS assay to identify small molecule inhibitors of chordoma cells - UCH-1 (AID 1259355); further: nearly all actives have a fitted effect of over 55% in size
# Outline: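 A 48hr growth-inhibition format: each drug tested at 15 concentrations together with added auranofin, camptothecin, doxorubicin, rubitecan and topotecan, with cell viability quantified as CellTiter-Glo luminescence.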
# [4] = qHTS assay to identify small molecule inhibitors of chordoma cells - UCH-2 (AID 1259356); further: series mostly up to about 46 µM
# [5] = P-glycoprotein substrates identified in KB-8-5-11 adenocarcinoma cell line, qHTS therapeutic library screen (AID 1346987); details: outcome: dose series up to 44.5 µM; further: series mostly up to about 44 µM; nearly all actives have a fitted effect of over 65% in size
# Outline: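 Human cervical adenocarcinoma KB-8-5-11 cells, selected in colchicine to over-express P-gp and assayed without it, were exposed for 72 h to titrated compounds. An ATP-based luminescent viability signal gave AC50.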
# [6] = NS1 protein of Zika virus - qHTS assay to identify small molecule inhibitors in human HEK 293 cells (AID 1347053); further: series mostly up to about 46 µM; nearly all actives have a fitted effect of over 55% in size
# Outline: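 TR-FRET signal from two anti-ZIKV NS1 antibodies quantified NS1 in HEK 293 cells 24 h after MR766 infection at MOI = 0.5; compounds were added 1 h before virus. Uninfected cells and infected cells defined the NS1 normalization range.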
# [7] = qHTS of pediatric cancer cell lines to identify multiple opportunities for drug repurposing: Primary screen for TC32 cells (AID 1347089); further: nearly all actives have a fitted effect of over 60% in size
# Outline: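 qHTS, TC32, 48 h drug treatment, CellTiter-Glo luminescence as a proxy for metabolically active cells; primary top concentration 46 µM (MIPE 11-pt, NPC 8-pt); confirmatory 11-pt.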
# [8] = qHTS of pediatric cancer cell lines to identify multiple opportunities for drug repurposing: Primary screen for DAOY cells (AID 1347090); further: series mostly up to about 46 µM; nearly all actives have a fitted effect of over 55% in size
# Outline: (§1)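 Eight- or eleven-point concentration series, 48 h treatment at 37 degrees C in growth media; readout CellTiter-Glo luminescence. Potency and efficacy were taken from the concentration-response curves.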
# [9] = qHTS of pediatric cancer cell lines to identify multiple opportunities for drug repurposing: Primary screen for SJ-GBM2 cells (AID 1347091)
# Outline: as §1
# [10] = qHTS of pediatric cancer cell lines to identify multiple opportunities for drug repurposing: Primary screen for SK-N-MC cells (AID 1347093); further: potency means the concentration at half of the fitted maximal effect
# Outline: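 Metabolically active cells were quantified by ATP-dependent luminescence (CellTiter-Glo, 15 min at room temperature) following 48 h treatment. Cells had been plated at 500-1,000 per well and settled for 5 h beforehand.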
# [11] = qHTS of pediatric cancer cell lines to identify multiple opportunities for drug repurposing: Primary screen for BT-37 cells (AID 1347094); further: series mostly up to about 57 µM
# Outline: (§2)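 Readout: CellTiter-Glo luminescence, 48 h treatment. Controls DMSO (neutral) and bortezomib 2.3 µM final (positive). Potency and efficacy taken from primary-screen concentration-response curves.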
# [12] = qHTS of pediatric cancer cell lines to identify multiple opportunities for drug repurposing: Primary screen for NB-EBc1 cells (AID 1347095)
# Outline: as §2
# [13] = qHTS of pediatric cancer cell lines to identify multiple opportunities for drug repurposing: Primary screen for U-2 OS cells (AID 1347096); further: nearly all actives have a fitted effect of over 50% in size
# Outline: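 Cells (500-1,000/well) in growth media were settled 5 h at 37 degrees C, then given compounds for 48 h. Viability was read as CellTiter-Glo luminescence. Primary runs used MIPE at 11 points (0.78 nM-46 µM) and NPC at 8 points (0.59 nM-46 µM); follow-ups used 11 points.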
# [14] = qHTS of pediatric cancer cell lines to identify multiple opportunities for drug repurposing: Primary screen for Saos-2 cells (AID 1347097); further: nearly all actives have a fitted effect of over 40% in size
# Outline: as §2
# [15] = qHTS of pediatric cancer cell lines to identify multiple opportunities for drug repurposing: Primary screen for SK-N-SH cells (AID 1347098); further: nearly all actives have a fitted effect of over 65% in size
# Outline: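 Cells (500-1,000/well) rested 5 h, then received compounds for 48 h; metabolically active cells were measured by CellTiter-Glo luminescence. Final concentrations spanned up to 46 µM (MIPE, 11-point) or 0.59 nM-46 µM (NPC, 8-point) in primary screens, 11-point in follow-ups.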
# [16] = qHTS of pediatric cancer cell lines to identify multiple opportunities for drug repurposing: Primary screen for A673 cells (AID 1347092); further: nearly all actives have a fitted effect of over 45% in size
# Outline: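 Luminescence from CellTiter-Glo, taken after 15 min at room temperature, served as the proxy for metabolically active cells following 48 h treatment. Both potency and efficacy were taken from curves fitted to the titration data.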
Compound,outcome [1],outcome [2],outcome [3],outcome [4],outcome [5],outcome [6],outcome [7],outcome [8],outcome [9],Potency [10],outcome [11],outcome [12],outcome [13],outcome [14],outcome [15],outcome [16]
O=C(O)COC(=O)Cc1ccccc1Nc1c(Cl)cccc1Cl,inactive,inactive,inactive,inactive,inactive,inactive,inactive,inactive,inactive,26.6 µM (active),inactive,inactive,inactive,inactive,inactive,–
Cc1cc(NC(=O)C2=C(O)c3ccccc3S(=O)(=O)N2C)no1,inactive,inactive,inactive,inactive,inactive,inactive,inactive,inactive,inactive,inactive,inactive,inactive,inactive,–,inactive,inactive
C/C(=C(\CCO)SS/C(CCO)=C(\C)N(C=O)Cc1cnc(C)nc1N)N(C=O)Cc1cnc(C)nc1N,inactive,inactive,inactive,inactive,inactive,inactive,inactive,inactive,inactive,inactive,inactive,inactive,inactive,inactive,inactive,–
NCc1ccc(S(N)(=O)=O)cc1,inactive,inactive,inactive,inactive,inactive,inactive,inactive,inactive,inactive,inactive,inactive,inactive,inactive,–,inactive,inactive
O=C1CC[C@@H](C(=O)O)N1,inactive,inactive,inactive,inactive,inactive,inactive,inactive,inactive,inactive,inactive,inactive,inactive,inactive,–,inactive,inactive
O=C(/C=C/c1ccccc1)OCc1ccccc1,inactive,inactive,inactive,inactive,inactive,inactive,inactive,inactive,inactive,inactive,inactive,inactive,inactive,inactive,inactive,–
O=c1[nH]c2cc(C(F)(F)F)c(N3CCOCC3)cc2n(CP(=O)(O)O)c1=O,inactive,inactive,inactive,inactive,inactive,inactive,inactive,inactive,inactive,–,inactive,inactive,inactive,inactive,inactive,inactive
Nc1ccc(C(=O)Oc2ccccc2)c(O)c1,inactive,inactive,inactive,inactive,inactive,inactive,inactive,inactive,inactive,inactive,inactive,–,inactive,–,–,inactive
O=C(NCC(O)CO)c1c(I)c(C(=O)NCC(O)CO)c(I)c(N(CCO)C(=O)CO)c1I (stereo not drawn),inactive,inactive,inactive,inactive,inactive,inactive,inactive,inactive,inactive,inactive,inactive,inactive,inactive,–,inactive,inactive
